Test results as given in PubChem BioAssay (EPA / NIEHS).
The source holds several records for some structures; these can differ, active in one and inactive in another. Calls of active or inactive are those of the source. Rule for the calls: active = hit-call score of the fitted dose curve at least 0.9, where 1 is the maximum; inactive = score below 0.9.

Tests used:
[1] = read-out: Interleukin-1 alpha (IL1a), IL1A (gene 3552); assay: BSK_LPS_IL1a: BioMAP Diversity Plus: LPS Assay for Interleukin-1 alpha (IL1a) Biomarker Activity (AID 2283080); details: primary human HUVEC with PBMC; actives raise or lower the signal
How it was run: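 ELISA read-out of IL-1 alpha from a human primary vascular co-culture (endothelium plus PBMC) under LPS, sampled 24 hours post-dosing. Activity was fitted in both directions relative to DMSO controls.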

[2] = read-out: Monocyte Chemoattractant Protein-1 (MCP1), CCL2 (gene 6347); assay: BSK_LPS_MCP1: BioMAP Diversity Plus: LPS Assay for Monocyte Chemoattractant Protein-1 (MCP1) Biomarker Activity (AID 2283081); details: primary human HUVEC with PBMC; actives raise or lower the signal
How it was run: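 Human endothelial–PBMC co-cultures were dosed with chemical, then LPS-driven MCP-1 levels were quantified by ELISA at 24 h. Activity in either direction was fitted versus DMSO negative control.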

[3] = BSK_LPS_PGE2: BioMAP Diversity Plus: LPS Assay for Prostaglandin E2 (PGE2) Biomarker Activity (AID 2283082); details: primary human HUVEC with PBMC; actives raise or lower the signal;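 for AC50: secreted prostaglandin E2 measured by ELISA in LPS-stimulated co-culture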
How it was run: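 HUVEC plus PBMC co-culture stimulated with LPS; secreted PGE2 quantified by ELISA 24 h after chemical dosing. Activity fitted bidirectionally against DMSO as negative control and baseline; parallel SRB total-protein staining served as cytotoxicity check.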

[4] = read-out: Macrophage colony-stimulating factor (MCSF), CSF1 (gene 1435); assay: BSK_LPS_MCSF: BioMAP Diversity Plus: LPS Assay for Macrophage colony-stimulating factor (MCSF) Biomarker Activity (AID 2283083); details: primary human HUVEC with PBMC; actives raise or lower the signal
How it was run: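 ELISA readout of M-CSF after 24 h compound exposure in a human endothelial/PBMC co-culture. Activity, in either direction, is fitted relative to DMSO vehicle.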

[5] = read-out: Tissue Factor, F3 (gene 2152); assay: BSK_LPS_TissueFactor: BioMAP Diversity Plus: LPS Assay for Tissue Factor Biomarker Activity (AID 2283084); details: primary human HUVEC with PBMC; actives raise or lower the signal
How it was run: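 ELISA signal for cell-surface Tissue Factor (CD142) was read 24 h after compound dosing of an LPS-stimulated human endothelial–PBMC primary co-culture. Gain or loss of signal was scored relative to DMSO.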

[6] = read-out: Tumor necrosis factor (Homo sapiens) (UniProt P01375); assay: BSK_LPS_TNFa: BioMAP Diversity Plus: LPS Assay for Tumour Necrosis Factor alpha (TNFa) Biomarker Activity (AID 2283085); details: primary human HUVEC with PBMC; actives raise or lower the signal
How it was run: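 Human umbilical vein endothelial cells co-cultured with PBMC were exposed to test chemical and TNFa measured by ELISA 24 h after dosing. Bidirectional curve fitting was done relative to DMSO as negative control and baseline.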

[7] = read-out: Vascular cell adhesion molecule 1 (VCAM1), VCAM1 (gene 7412); assay: BSK_LPS_VCAM1: BioMAP Diversity Plus: LPS Assay for Vascular cell adhesion molecule 1 (VCAM1) Biomarker Activity (AID 2283086); details: primary human HUVEC with PBMC; actives raise or lower the signal
How it was run: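 Human umbilical vein endothelial cells co-cultured with peripheral blood mononuclear cells under LPS stimulation were exposed to test chemical for 24 h. VCAM-1 levels were then measured by ELISA, with bidirectional curve fitting relative to DMSO as negative control and baseline.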

[8] = read-out: CD38, CD38 (gene 952); assay: BSK_SAg_CD38: BioMAP Diversity Plus: SAg Assay for CD38 Biomarker Activity (AID 2283087); details: primary human HUVEC with PBMC; actives raise or lower the signal
How it was run: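 Fluorescence ELISA of cell-surface CD38 served as the read-out, with either increase or decrease fitted against DMSO controls. Cells were a human umbilical vein endothelium plus PBMC co-culture under SEB/TSST-1 stimulation, measured 24 h after dosing.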

[9] = read-out: CD40, CD40 (gene 958); assay: BSK_SAg_CD40: BioMAP Diversity Plus: SAg Assay for CD40 Biomarker Activity (AID 2283088); details: primary human HUVEC with PBMC; actives raise or lower the signal
How it was run: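 Compounds were dosed onto a human primary endothelial–PBMC co-culture, and after 24 h CD40 was quantified by ELISA using a fluorescence signal. Activity in either direction was fitted relative to DMSO.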

[10] = read-out: CD69, CD69 (gene 969); assay: BSK_SAg_CD69: BioMAP Diversity Plus: SAg Assay for CD69 Biomarker Activity (AID 2283089); details: primary human HUVEC with PBMC; actives raise or lower the signal;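 for AC50: cell surface CD69 protein quantified by ELISA with fluorescence detection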
How it was run: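 HUVEC co-cultured with PBMC were dosed with chemical, and CD69 was measured by ELISA with fluorescence read-out 24 h later. Bidirectional curve fitting used DMSO as negative control and activity baseline.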

[11] = read-out: Monocyte Chemoattractant Protein-1 (MCP1), CCL2 (gene 6347); assay: BSK_SAg_MCP1: BioMAP Diversity Plus: SAg Assay for Monocyte Chemoattractant Protein-1 (MCP1) Biomarker Activity (AID 2283090); details: primary human HUVEC with PBMC; actives raise or lower the signal
How it was run: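 MCP-1 levels in the endothelial–PBMC SAg co-culture were quantified by ELISA at 24 h post-dosing; both increases and decreases versus DMSO scored. Cytotoxicity monitored by SRB total protein in parallel cultures.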

[12] = read-out: E-selectin (Homo sapiens) (UniProt P16581); assay: BSK_SAg_Eselectin: BioMAP Diversity Plus: SAg Assay for Eselectin Biomarker Activity (AID 2283091); details: primary human HUVEC with PBMC; actives raise or lower the signal
How it was run: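 Co-culture: HUVEC + PBMC. Dose compound; 24 h. ELISA for E-selectin. Bidirectional fit vs DMSO.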

[13] = read-out: Monokine induced gamma interferon (MIG), CXCL9 (gene 4283); assay: BSK_SAg_MIG: BioMAP Diversity Plus: SAg Assay for Monokine induced gamma interferon (MIG) Biomarker Activity (AID 2283092); details: primary human HUVEC with PBMC; actives raise or lower the signal
How it was run: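 HUVEC plus human PBMC co-culture, chemicals dosed and MIG (CXCL9) quantified by ELISA at 24 h. Bidirectional curve fitting against DMSO as negative control and baseline, so both gain and loss of signal count as activity.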

[14] = BSK_SAg_PBMCCytotoxicity: PBMC Cytotoxicity Assessment in the BioMAP Diversity Plus: SAg Assay (AID 2283093); details: primary human HUVEC with PBMC;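 note: PBMC viability measured as Alamar Blue reduction fluorescence at 546/580 nm; fitted both ways against DMSO so a hit may be loss or gain of signal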;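 for AC50: PBMC superantigen activated with SEB plus TSST-1 one hour after compound addition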
How it was run: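 HUVEC/PBMC co-culture; PBMC exposed to chemical 1 h before SEB and TSST-1 activation (20 ng/mL each), incubated 90 h, then Alamar Blue 6 h, fluorescence 546/580 nm. Bidirectional fit versus DMSO baseline.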

[15] = read-out: Interleukin-8 (IL8), CXCL8 (gene 3576); assay: BSK_SAg_IL8: BioMAP Diversity Plus: SAg Assay for Interleukin-8 (IL8) Biomarker Activity (AID 2283094); details: primary human HUVEC with PBMC; actives raise or lower the signal
How it was run: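 Human umbilical vein endothelial cells co-cultured with peripheral blood mononuclear cells; IL-8 measured by ELISA 24 h after chemical dosing. Bidirectional concentration-response fitting used DMSO as negative control and activity baseline.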

[16] = BSK_SAg_Proliferation: Cell Proliferation Assessment in the BioMAP Diversity Plus: SAg Assay (AID 2283095); details: primary human HUVEC with PBMC;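 note: relative cell number as total protein by SRB absorbance in sub-confluent culture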
How it was run: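 Human umbilical vein endothelial cells co-cultured with peripheral blood mononuclear cells; total protein measured by sulforhodamine B staining (0.1% SRB after 10% TCA fixation), absorbance at 560 nm, at 96 h. Bidirectional fit against DMSO baseline.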

[17] = BSK_SAg_SRB: Viability Assessment in the BioMAP Diversity Plus: SAg Assay (AID 2283096); details: primary human HUVEC with PBMC;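 note: cells read one day after compound addition; hits may be either gain or loss of signal compared with DMSO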
How it was run: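 Human umbilical vein endothelial cells co-cultured with PBMC, read 24 h after compound dosing. Total protein measured by sulforhodamine B staining (0.1% SRB after 10% TCA fixation, absorbance 560 nm); bidirectional fit versus DMSO baseline.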

Measured: AC50

E-selectin (Homo sapiens), sequence (P16581 whole entry, looked up): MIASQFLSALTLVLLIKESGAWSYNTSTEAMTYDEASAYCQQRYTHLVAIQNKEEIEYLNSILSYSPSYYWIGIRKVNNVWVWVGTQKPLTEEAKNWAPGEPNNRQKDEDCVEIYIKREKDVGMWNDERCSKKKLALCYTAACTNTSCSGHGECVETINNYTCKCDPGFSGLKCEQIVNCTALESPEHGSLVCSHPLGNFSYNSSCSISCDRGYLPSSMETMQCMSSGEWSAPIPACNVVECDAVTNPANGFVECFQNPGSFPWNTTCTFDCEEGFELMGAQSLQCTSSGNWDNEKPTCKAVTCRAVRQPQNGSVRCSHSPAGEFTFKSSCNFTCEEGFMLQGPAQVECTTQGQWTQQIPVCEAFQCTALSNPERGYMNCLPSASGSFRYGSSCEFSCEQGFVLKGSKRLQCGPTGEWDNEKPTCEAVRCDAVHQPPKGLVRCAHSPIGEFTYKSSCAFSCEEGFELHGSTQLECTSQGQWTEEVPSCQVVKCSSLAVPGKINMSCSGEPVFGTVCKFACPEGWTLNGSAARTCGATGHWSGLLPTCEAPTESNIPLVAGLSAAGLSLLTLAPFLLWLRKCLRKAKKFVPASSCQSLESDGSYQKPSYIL
Tumor necrosis factor (Homo sapiens), sequence (P01375 whole entry, looked up): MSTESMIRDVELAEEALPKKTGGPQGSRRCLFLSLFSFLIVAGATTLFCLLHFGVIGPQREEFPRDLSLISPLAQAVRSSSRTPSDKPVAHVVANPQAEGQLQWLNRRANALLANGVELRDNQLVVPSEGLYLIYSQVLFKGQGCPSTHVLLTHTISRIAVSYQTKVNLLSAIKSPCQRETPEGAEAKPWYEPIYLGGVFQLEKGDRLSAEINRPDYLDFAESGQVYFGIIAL

CC1=CC=C(C(C)C)CC1
inactive: all assays above

CC(C)[N+](C)(CCOC(=O)C1c2ccccc2Oc2ccccc21)C(C)C
inactive: all assays above

CC(CCC(=O)O)(c1ccc(O)cc1)c1ccc(O)cc1
inactive: all assays above

CC=C(C)C(C)=O
not listed: [2]
inactive: all other assays above

CCCCCCCCCCCC(=O)N(C)CC(=O)O
active: [3] 5.24 µM | [4] 5.86 µM
inactive: [1] | [3] | [4] | [5] | [6] | [7] | [8] | [9] | [10] | [11] | [12] | [13] | [14] | [15] | [16] | [17]

CCCCCCCCCCCC(C)=O
active: [6] 29.2 µM | [7] 30.8 µM | [8] 31.6 µM | [9] 30 µM | [10] 31.1 µM | [11] 31.1 µM | [12] 33.3 µM | [14] 32 µM | [15] 33.8 µM | [16] 34 µM
inactive: [1] | [2] | [3] | [4] | [5] | [13] | [17]
